Activity calls are given as the source filed them.

Assay [1] deals with Human papillomavirus type 1a protein E7 (residues 44-93). In words: HPV1a E7 fragment binders on microarrays, primary screen, biochemical, small-molecule microarray, residues 44-93, 635 nm fluorescence (AID 1108).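 Note: E7 fragment applied at 1 µg/mL in TBST for 1 h at 4 C; score combines spot fluorescence with its signal to noise ratio.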 The note with it: small-molecule microarray binding, fluorescence 635 nm; higher = more signal.
Assay [2] is described as follows: modulators of HCV replicon luciferase signal, primary screen, HCV replication inhibitor project, Huh7 cells, luciferase reporter (AID 1109).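 Note: huh7 hepatoma cells harbouring a luciferase neomycin HCV replicon reporter; luciferase luminescence as measure of HCV replicon replication; test concentration not given here.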 The following applies: 48 h, higher = more signal. (Replicon systems follow genome replication, usually without infectious particles.)
Assay [3] has as its target Left-right determination factor 2 (Homo sapiens) (UniProt O00292). In words: LEFTY2 binders on small-molecule microarrays, primary screen, biochemical, small-molecule microarray, 635 nm fluorescence scan (AID 1110). The following applies: LEFTY2 binding, higher = more signal.
Assay [4] addresses Calmodulin-1 (Homo sapiens) (UniProt P0DP23). Nature of the assay: CALM1 binders on microarrays, EGTA buffer, profiling panel, biochemical, small-molecule microarray, Cy5-labelled CALM1 (AID 1111).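 Note: labelled calmodulin applied in Tris saline Tween buffer holding calcium plus EGTA and DTT.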 The following applies: Cy5-CALM1 binding fluorescence, higher = more signal.
The target is the same in assay [5]. In words: calcium-bound CALM1 binders on microarrays, profiling panel, artefact control for SMM control-protein annotation, biochemical, small-molecule microarray, Cy5-labelled CALM1, plus calcium (AID 1112).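 Note: score merges spot fluorescence with signal to noise from triplicate slides.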 The following applies: Cy5-CALM1 binding fluorescence, higher = more signal.
Assay [6] can be described thus: small-molecule microarray binders of probe aWnt5a, primary screen, biochemical, biotinylated probe, 635/667 nm fluorescence (AID 1113).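 Note: score merges 667 nm fluorescence intensity with signal-to-noise per printed feature.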 The following applies: higher = more signal.
The nature of assay [7]: small-molecule microarray binders of probe aShh, primary screen, biochemical, biotinylated probe, 635/667 nm fluorescence (AID 1114).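 Note: probe is biotin-labelled aShh protein from a stem cell growth factor screen; measures binding of labelled protein to compounds printed on the slide; score merges feature fluorescence at 667 nm with signal-to-noise.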 The following applies: higher = more signal.
Assay [8] is described as follows: small-molecule microarray binders of probe aNog, primary screen, biochemical, biotinylated probe, 635/667 nm fluorescence (AID 1115).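 Note: probe is biotinylated aNog protein used at 0.15 µg/mL for 1 h at 4 C; z-score combines 667 nm fluorescence of each spot with its signal to noise.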 The note with it: higher = more signal.
For assay [9], the target named is Torsin-1A-interacting protein 1 (Homo sapiens) (UniProt Q5JTV8). Nature of the assay: LAP1 binders from COS7 cell lysate, primary screen, small-molecule microarray, 635/667 nm fluorescence (AID 1116). The note with it: COS7-hLAP1 lysate binding, 635 nm fluorescence, higher = more signal.
The target in assay [10] is Alpha-bungarotoxin (Bungarus multicinctus) (UniProt P60615). In words: alpha-bungarotoxin binders on microarray, profiling panel, artefact control for SMM control protein annotation, biochemical, small-molecule microarray, Alexa647 label, 635/667 nm fluorescence (AID 1117). The note with it: alpha-BTX-A647 binding fluorescence, higher = more signal.
Another assay addresses Albumin (Bos taurus) (UniProt P02769). Nature of the assay: bovine serum albumin binders on microarray, profiling panel, artefact control for SMM control protein annotation, biochemical, small-molecule microarray, Alexa647 label, 635/667 nm fluorescence (AID 1118).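 Note: score merges 667 nm emission intensity and signal-to-noise per printed compound spot.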 The note with it: BSA-A647 binding, fluorescence 635 nm, higher = more signal.
The nature of assay [11]: small-molecule microarray binders of probe aXIP, primary screen, biochemical, NeuroSMM set, 635/667 nm fluorescence (AID 1119).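 Note: probe is the protein aXip251-270 applied at 1 µg/mL to compound-printed slides; binding of probe to printed compounds measured as 667 nm fluorescence plus signal to noise.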 The following applies: higher = more signal, called active from +8 up or from −8 down.
The nature of assay [12]: small-molecule binders of probe aNOTCH3, primary screen, biochemical, small-molecule microarray, 635/667 nm fluorescence (AID 1120).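 Note: probe is a biotin-tagged antibody raised against NOTCH3 rather than NOTCH3 protein; score merges spot fluorescence near 667 nm with spot signal to noise.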 The note with it: higher = more signal.
Assay [13] can be described thus: small-molecule binders of probe aNOTCH2, primary screen, biochemical, small-molecule microarray, 635/667 nm fluorescence (AID 1121).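 Note: score merges feature fluorescence read at 667 nm with its signal to noise.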 The note with it: higher = more signal.
Assay [14] has as its target Carbonic anhydrase 2 (Homo sapiens) (UniProt P00918). In words: CAII small-molecule binders, profiling panel, biochemical, small-molecule microarray, Alexa647-labelled CAII (AID 1122). The note with it: CAII-A647 binding fluorescence, higher = more signal.
Assay [15] in a line: COS7 lysate on small-molecule microarray, probe aHis, 635 nm (AID 1123).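 Note: z-score combines 667nm fluorescence intensity with signal-to-noise per printed compound spot.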 The following applies: COS7 cell lysate, fluorescence, higher = more signal.
Assay [16] is described as follows: compound binding in COS7 lysate, probe aLAP1, primary screen, cell lysate, small-molecule microarray (AID 1124).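 Note: lysate comes from COS7 cells expressing LAP1 and is applied at 0.3 µg/mL; score merges spot fluorescence near 667 nm with signal-to-noise over triplicate slides.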 The note with it: probe aLAP1, fluorescence, higher = more signal.
The subject of a further assay is Sam68 (KHDRBS1). Nature of the assay: Sam68 small-molecule binders, primary screen, biochemical, small-molecule microarray, 635 nm fluorescence (AID 1125).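 Note: score merges 667 nm channel intensity with signal to noise over triplicate slides.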 The note with it: small-molecule microarray binding, higher = more signal.
For assay [17], the system named is Chordin-like protein 2 (CHRDL2). In words: CHRDL2 small-molecule binders, primary screen, biochemical, small-molecule microarray, 635 nm fluorescence (AID 1126).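 Note: printed compound slides probed with Chrdl2 protein at 4 µg/mL for 1 h at 4 C; score merges 667 nm emission intensity with signal to noise over three replicate slides.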 The following applies: small-molecule microarray binding, fluorescence 635 nm; higher = more signal.
The target of assay [18] is Concanavalin-A (Canavalia ensiformis) (UniProt P02866). In words: ConA small-molecule binders, primary screen, artefact control for SMM control protein annotation, biochemical, small-molecule microarray, Alexa647 label, 635 nm (AID 1127).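 Note: z combines 667 nm emission intensity with signal-to-noise across three replicate slides.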 The following applies: ConA-A647 binding fluorescence, higher = more signal.
Sequence of Concanavalin-A (Canavalia ensiformis) (P02866 whole entry, looked up): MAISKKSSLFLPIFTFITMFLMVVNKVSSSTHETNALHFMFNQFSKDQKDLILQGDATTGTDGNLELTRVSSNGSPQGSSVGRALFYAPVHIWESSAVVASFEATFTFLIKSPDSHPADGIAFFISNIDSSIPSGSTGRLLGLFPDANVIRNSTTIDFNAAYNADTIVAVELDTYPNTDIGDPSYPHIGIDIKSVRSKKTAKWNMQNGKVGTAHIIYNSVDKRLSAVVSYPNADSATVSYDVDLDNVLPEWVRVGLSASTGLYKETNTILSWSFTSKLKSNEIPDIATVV

Sequence of Albumin (Bos taurus) (P02769 whole entry, looked up): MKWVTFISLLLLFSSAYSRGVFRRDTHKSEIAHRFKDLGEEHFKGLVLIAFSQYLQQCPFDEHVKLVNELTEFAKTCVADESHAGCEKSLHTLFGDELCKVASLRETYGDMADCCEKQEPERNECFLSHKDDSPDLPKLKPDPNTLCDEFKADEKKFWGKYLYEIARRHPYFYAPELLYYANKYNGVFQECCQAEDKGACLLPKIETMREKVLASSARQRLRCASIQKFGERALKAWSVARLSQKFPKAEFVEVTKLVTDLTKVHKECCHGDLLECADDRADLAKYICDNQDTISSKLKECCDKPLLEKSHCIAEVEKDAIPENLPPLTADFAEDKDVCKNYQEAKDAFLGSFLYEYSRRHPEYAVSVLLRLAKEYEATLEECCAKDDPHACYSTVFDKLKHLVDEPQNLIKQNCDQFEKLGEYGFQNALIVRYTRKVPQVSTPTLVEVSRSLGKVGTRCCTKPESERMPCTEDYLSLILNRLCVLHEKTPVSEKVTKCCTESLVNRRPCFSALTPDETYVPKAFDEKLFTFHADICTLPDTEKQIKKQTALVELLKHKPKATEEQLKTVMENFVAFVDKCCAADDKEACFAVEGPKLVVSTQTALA
Sequence of Alpha-bungarotoxin (Bungarus multicinctus) (P60615 whole entry, looked up): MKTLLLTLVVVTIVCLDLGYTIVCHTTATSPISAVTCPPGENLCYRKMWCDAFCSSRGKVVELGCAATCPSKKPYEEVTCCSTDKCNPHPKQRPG
Sequence of Torsin-1A-interacting protein 1 (Homo sapiens) (Q5JTV8 whole entry, looked up): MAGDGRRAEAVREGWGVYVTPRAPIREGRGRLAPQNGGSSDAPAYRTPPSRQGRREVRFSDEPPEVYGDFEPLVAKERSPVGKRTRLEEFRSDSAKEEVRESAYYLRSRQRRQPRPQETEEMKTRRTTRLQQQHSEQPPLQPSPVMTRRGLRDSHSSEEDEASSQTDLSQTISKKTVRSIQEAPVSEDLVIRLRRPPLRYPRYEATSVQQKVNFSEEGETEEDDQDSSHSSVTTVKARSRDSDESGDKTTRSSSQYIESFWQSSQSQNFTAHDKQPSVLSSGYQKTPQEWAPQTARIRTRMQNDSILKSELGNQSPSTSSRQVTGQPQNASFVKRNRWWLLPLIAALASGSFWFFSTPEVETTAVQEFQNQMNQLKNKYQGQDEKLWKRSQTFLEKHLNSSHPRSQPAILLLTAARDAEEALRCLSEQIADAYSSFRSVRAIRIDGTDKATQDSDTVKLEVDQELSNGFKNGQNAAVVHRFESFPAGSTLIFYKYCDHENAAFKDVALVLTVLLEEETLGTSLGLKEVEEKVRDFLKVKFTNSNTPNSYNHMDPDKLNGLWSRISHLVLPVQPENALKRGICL
Sequence of Left-right determination factor 2 (Homo sapiens) (O00292 whole entry, looked up): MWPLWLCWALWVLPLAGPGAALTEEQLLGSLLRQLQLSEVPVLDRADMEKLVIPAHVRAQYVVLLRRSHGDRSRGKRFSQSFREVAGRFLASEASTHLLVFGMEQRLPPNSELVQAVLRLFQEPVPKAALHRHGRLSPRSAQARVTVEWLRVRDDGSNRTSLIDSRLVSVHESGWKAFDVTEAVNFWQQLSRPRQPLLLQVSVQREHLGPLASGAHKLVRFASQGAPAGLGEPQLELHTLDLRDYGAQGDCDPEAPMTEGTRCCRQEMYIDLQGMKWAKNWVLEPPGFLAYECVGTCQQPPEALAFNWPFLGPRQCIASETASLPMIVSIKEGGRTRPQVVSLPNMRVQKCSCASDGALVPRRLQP

On to `CN(C)C(=O)[C@@]1(Cc2ccccc2N=[N+]=[N-])N=C(c2ccc(OCCCO)cc2)O[C@H]1c1ccccc1`, for which the composite z-score in [1] was 0.0896; in assay [3], 0.123; in assay [4], 2.4; in assay [5], 1.09; in assay [6], 0.103; in assay [7], -0.0022. Further, the composite z-score was -0.743 in assay [8]; 1.32 in assay [9]; 2.17 in [10]; 0.897 with Albumin (Bos taurus); 0.484 in assay [12]; 0.369 in assay [13]. Besides, the composite z-score in assay [14] was 0.681; in [15], 2.76; in assay [16] it was 1.13; with Sam68 (KHDRBS1) it was 1.31; in [17], -0.699; in [18] it was 1.18. This compound also returned a z-score in assay [2] of -2.52. In addition, in [11], the composite Z-score is 2.37 (inactive).
For `CC(C)C(CO)N1C(=O)[C@@H]2[C@H]3C(=O)OCC=C[C@H]3OC23C=CCN(C(C)(C)C)C(=O)[C@@H]13` (stereo not given in full), the composite z-score was -1.27 in assay [1]; -0.15 in [3]; -0.907 in assay [4]; -1.43 in assay [5]; -0.204 in [6]; 0.0725 in [7]. Also, the composite z-score in assay [8] is -0.133; in assay [9], -0.809; in [10], -0.0022; with Albumin (Bos taurus), -0.0498; in assay [12], -0.252; in [13], -0.168. Further, the composite z-score in assay [14] is 0.409; in assay [15], -0.843; in assay [16], -0.495; with Sam68 (KHDRBS1), -1.41; in assay [17], -0.109; in [18], 0.0282. In addition, the z-score in [2] was -0.425. The composite Z-score in [11] was -0.343 (inactive).
With `Cc1ccc(S[C@]2(C(=O)NC(C)C)CC(=O)N(C(C)C)[C@@H]2c2ccc(CO)cc2I)cc1`, the composite z-score in [1] is 0.973; in assay [3] it was -0.485; in [4], 0.198; in assay [5], -0.114; in [6], -0.104; in assay [7] it was 0.216. Also, the composite z-score in assay [8] was -0.327; in assay [9], 0.322; in assay [10], -0.174; with Albumin (Bos taurus), 0.41; in assay [12], -0.0647; in assay [13], -0.0686. Also, the composite z-score in assay [14] was 0.326; in assay [15] it was 1.32; in [16] it was 0.366; in the assay with Sam68 (KHDRBS1) it was 1.12; in [17], -0.598; in [18], -0.0097. In assay [2], this compound showed a z-score of -1.75. Further, the composite Z-score in assay [11] is -0.283 (inactive).
As for `Cc1cccc([C@H]2C[C@H]3C(I)=C[C@@H]2C(=O)[C@]32CO2)c1`, the composite z-score was -0.998 in [1]; 0.0047 in assay [3]; -0.542 in assay [4]; -0.271 in assay [5]; -0.141 in [6]; -0.345 in [7]. Further, the composite z-score in assay [8] is -0.0381; in assay [9] it was -0.0258; in assay [10], 0.132; in the assay with Albumin (Bos taurus) it was -0.883; in assay [12], -0.199; in [13], -0.112. The composite z-score in assay [14] is 0.0705; in assay [15] it was -0.55; in [16], 0.466; in the assay on Sam68 (KHDRBS1), -0.5; in [17], 0.645; in [18], -0.478. Besides, the z-score in [2] is -1.94. For the same compound, the composite Z-score in [11] was 0.694 (inactive).
Turning to `CO[C@H]1O[C@H](CO)[C@@H](OC(=O)CCc2ccccc2)[C@H](OC(=O)c2cc3ccccc3[nH]2)[C@H]1OC(=O)c1cc2ccccc2[nH]1`, the composite z-score in assay [1] was 1.34; in [3], 0.817; in assay [4], 1.65; in assay [5], 0.193; in [6], 0.055; in assay [7] it was -0.138. The composite z-score in [8] was 0.248; in assay [9], 1.21; in [10], 0.889; in the assay with Albumin (Bos taurus), 0.777; in [12], -0.0284; in [13], -0.223. Besides, the composite z-score was 0.68 in [14]; 0.78 in [15]; -0.206 in assay [16]; 1.22 in the assay with Sam68 (KHDRBS1); 0.453 in [17]; 1.09 in [18]. This compound yielded a z-score in assay [2] of -3.2. The composite Z-score in assay [11] was -0.134 (inactive).
`C=CCN1C(=O)[C@@]2(O[C@@H](CCO)[C@H]([Si](C)(C)c3ccc(OC)cc3)[C@H]2C)c2cc(N3CCOC3=O)ccc21`: the composite z-score in [1] is 1.31; in assay [3] it was -0.135; in [4], 0.278; in assay [5] it was 0.444; in assay [6], -0.0981; in assay [7] it was -0.243. Besides, the composite z-score in assay [8] was -0.0239; in assay [9] it was 0.878; in [10] it was 0.105; with Albumin (Bos taurus), 0.729; in assay [12], -0.0647; in assay [13] it was -0.127. Further, the composite z-score in assay [14] is 0.483; in [15], -0.617; in assay [16], 0.155; in the assay with Sam68 (KHDRBS1), 0.329; in assay [17], -0.403; in assay [18], 0.993. Moreover, the z-score in assay [2] is -4.84. Further, the composite Z-score in [11] is 0.0117 (inactive).

The values are drawn from PubChem BioAssay.
